This is a sample that favours compounds with a hit; in the whole collection about 6.5% have one here.
Vaccinia Venus = qHTS for Stage-Specific Inhibitors of Vaccinia Orthopoxvirus: Venus Reporter Primary qHTS. Vaccinia virus Venus reporter expression, fluorescence. Potency, µM (top dose mostly 36.5 µM), for the others: at the highest dose activity change, negative = inhibition, actives largely listed as inhibitors. 330,000 compounds, 0.46% hits. AID 720580, 2013; calls by dose curve; tested in A549 cells; note: potency is the fitted concentration of half-maximal effect; nearly all actives have a fitted effect of over 30% in size
HCMV inh = qHTS Assay for inhibitors of the human cytomegalovirus (HCMV); HFF cells, HCMV-luciferase reporter, 72 h; hits give low values; AID 1259415, 2018; activity change, negative = inhibition, % at 57.5 µM; 410,000 compounds, 4.5% hits; in the data active = activity change below about -60%; inconclusive = no clear call, values can overlap the other calls; inactive = above about -39%
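Two-dose cell screen: HFF monolayers treated with compounds and infected with luciferase-expressing HCMV at 1 PFU/cell, 72 h at 37C, then lysed for luciferase measurement.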
FMDV antiviral = High Throughput Screening for Foot and Mouth Disease Virus Antivirals. 410,000 compounds, 1.2% hits. Potency, µM (series often up to 57.9 µM), for the others: at the top dose activity change, negative = inhibition, most hits filed as inhibitors. AID 1159524, 2015. FMDV antiviral cell-based qHTS; calls by dose curve; tested in HEK293T cells; note: read-out not given here; potency is the fitted concentration of half-maximal effect; nearly all actives have a fitted effect of over 45% in size
MARV entry inh = qHTS for inhibitors of binding or entry into cells for Marburg Virus; Marburg virus pseudotyped entry inhibition, cell reporter; Potency, µM (titrated, usually from 37.8 µM), for inactives: at the highest dose activity change, negative = inhibition, hits mostly inhibitors; 300,000 compounds, 1.8% hits; AID 540276, 2011; calls by dose curve; tested in HEK293 cells; note: potency is the fitted concentration of half-maximal effect
LASV entry inh = qHTS for Inhibitors of binding or entry into cells for Lassa Virus | Lassa virus pseudotype entry inhibition, cell reporter | Potency, µM (top dose mostly 37.9 µM), for the others: at the highest dose activity change, negative = inhibition, actives largely listed as inhibitors | 300,000 compounds, 1.2% hits; calls by dose curve; tested in HEK293 cells; note: potency is the fitted concentration of half-maximal effect; nearly all actives have a fitted effect of over 50% in size
VACV mCherry inh = qHTS for Stage-Specific Inhibitors of Vaccinia Orthopoxvirus: mCherry Reporter Primary qHTS; 310,000 compounds, 0.63% hits; Potency, µM (titrated, usually from 36.5 µM), for the others: at the highest dose activity change, negative = inhibition, usual class: inhibitors; AID 720579, 2013; Vaccinia virus mCherry reporter infection, fluorescence; calls by dose curve; tested in A549 cells; note: potency is the fitted concentration of half-maximal effect; nearly all actives have a fitted effect of over 35% in size
* hit, by the source's call; i = inactive; u = inconclusive; x = not tested or not shown; ! = not confirmed by another sample; [ ] = remark or other dose. % is set by controls: 0 for no effect and ±100 for the full control effect.

SMILES | Vaccinia Venus | HCMV inh | FMDV antiviral | MARV entry inh | LASV entry inh | VACV mCherry inh
CC(C)CNC(=O)N1CCN(S(=O)(=O)c2ccc3c(ccn3C)c2)CC1 | -8% | 12 | -4% | x | 11%[46.1 µM] | -16%
O=c1oc2ccc(Cl)cc2cc1-c1cn2c(n1)sc1ccccc12 | -14% | -1 | -10% | x | 4%[46.1 µM] | -16%
COc1cccc(/C=N/Nc2nccnc2Cl)c1O | u | -96* | 13µM* | 1.6µM* | 2.1µM* | 1.3µM*
O=C(c1cccc(NS(=O)(=O)c2cccc(C(F)(F)F)c2)c1)N1CCOCC1 | -4% | -62* | 17% | 8% | -2% | i
CC(=O)NC(c1cc(Cl)c2cccnc2c1O)C(C)C (stereo not given) | x | -98* | -18% | x | x | x
COc1ccccc1C1CC(=O)Nc2cc(C)c(C)cc21 (stereo not given) | -26% | -5 | -13% | u | u | -9%
O=C(c1cccc(S(=O)(=O)Nc2cccc(C(F)(F)F)c2)c1)N1CCOCC1 | -4% | -27 | 9% | -1%[46.1 µM] | 19% | -19%
COc1ccc(Cl)cc1-c1noc([C@@H]2O[C@H](CO)[C@H](O)[C@H](O)[C@H]2O)n1 | -4% | -73* | -25% | x | x | 21%
O=S1(=O)N[C@@H](Cc2ccccc2)COc2cc(NC3CC3)ccc21 | x | -9 | x | x | u | x
COc1ccc(/C=C2\Cc3ccccc3C2=O)cc1OC | -18% | u | 43% | x | x | -9%
CCN(CC)c1ccc2cc(-c3nc4sc5c(c4c(=O)[nH]3)CCC(C(C)(C)C)C5)c(=O)oc2c1 (stereo not given) | 132% | -4 | -8% | x | 3%[46.1 µM] | -9%
CC(C)C(=O)Nc1cccc(COc2ccc(CN(Cc3ccccc3)C(=O)OC(C)(C)C)cc2)c1 | -26% | -34 | 11µM* | x | x | -6%
Cc1ccc(-c2nc(NC(=O)c3nn(C)cc3[N+](=O)[O-])sc2C)cc1 | x | -104* | 11µM* | -1% | x | x
CC(=O)Nc1ccc(-c2nnc(SCc3ccccc3)n2C)cc1 | -7% | x | x | x | x | -15%
Cc1ccc(C(=O)N/C(=C\c2ccc(-c3ccc(Cl)cc3)o2)C(=O)NCCCN(C)C)cc1 | 13µM* | -72* | -22% | 6.3µM* | u | u
CN(CC[C@@H](Oc1ccc(-c2ccccc2)cc1)c1ccc(F)cc1)CC(=O)O | x | x | -25% | x | x | x
O=C(O)c1ccc(Nc2nc3c(s2)CCCC3)cc1 | x | u | 10µM* | x | x | x
Cc1cc(C)nc(NNS(=O)(=O)c2ccc(Cl)cc2)n1 | -8% | -61* | 2% | u | 11% | -13%
COc1ccc(/C=c2\sc3nc(=O)c(C)nn3c2=O)c(OC)c1 | -4% | -62* | 2% | x | x | i
CCOc1ccc(-c2nnc(SCC(=O)NCc3ccccc3)nc2-c2ccc(OCC)c(OC)c2)cc1OC | -22% | -15 | -16% | x | u | -18%
O=C(NCc1nc(-c2ccc(C(F)(F)F)cc2)no1)Nc1cc(Cl)cc(Cl)c1 | x | -96* | u | x | x | x
CC(=O)N1CCN(c2cc(-c3ccccc3)nc3cc(-c4cccc(Cl)c4)nn23)CC1 | u | -89* | 18µM* | x | x | u
COc1cc(N=c2ssnc2Cl)cc(OC)c1 | -7% | 33 | 40µM* | 7% | -6% | -12%
CCCCS(=O)(=O)N1CCN(C(=N)N[N+](=O)[O-])CC1 | -9% | -62* | -8% | 10%[46.1 µM] | 22% | i
CS(=O)(=O)N1CCC2(CCN(Cc3ccncc3)CC2)CC1 | x | x | -8% | x | x | x
SMILES | Vaccinia Venus | HCMV inh | FMDV antiviral | MARV entry inh | LASV entry inh | VACV mCherry inh
Cc1cc(Cl)n2c(nc3cc(F)c(F)cc32)c1C#N | -23% | -99* | 18µM* | 13µM* | u | u
FC(F)(F)c1cccc(NC(=S)NCc2ccc(Cl)cc2)c1 | u | -90* | -27% | u | -17% | -8%
C=C1CC[C@@H]2[C@](C)(CO)[C@H](O)CC[C@@]2(C)[C@@H]1C/C=C1/C(=O)OCC1O (stereo not given in full) | -25% | -77* | u | x | x | -20%
CC1C(=O)O[C@@H]2C[C@@H](C)[C@@H]3CCC(=O)[C@@]3(C)[C@@H](O)[C@H]12 (stereo not given in full) | 1% | -7 | -23% | x | x | i
Cn1cc(S(=O)(=O)c2ccc(Cl)cc2)c(=O)c2cc(F)c(N3CCCC3)cc21 | -30% | -7 | -12% | x | 13%[46.1 µM] | -19%
COc1ccccc1CN1CCC(n2cc(C(=O)N3CCCCC3)nn2)CC1 | -11% | x | -11% | x | x | -15%
Cc1nc2ccc(NS(=O)(=O)c3ccc(Br)cc3)cc2s1 | x | -60* | -5% | x | x | x
CC1(C)CC(=O)C2=C(C1)OC1=C(C(=O)CC(C)(C)C1)C2c1ccc(O)c([N+](=O)[O-])c1 | x | 32 | 3% | x | x | x
CCN1CCN(Cc2ccc(NC(=O)c3cc(NC(=O)C4=NN(c5ccccc5)C(=O)C4)cc(OC)c3)cc2C(F)(F)F)CC1 | -10% | 12 | -7% | x | x | -15%
O=[N+]([O-])c1cc(Cl)c(O)c(-[n+]2c(-c3ccccc3)cc(-c3ccccc3)cc2-c2ccccc2)c1 | x | -75* | -18% | x | x | x
COCCn1c(SCC(=O)c2ccc(F)cc2)nc2cc(C(=O)NC3CCCC3)ccc2c1=O | 4% | 5 | 0% | x | 11%[46.1 µM] | 0%
Cc1c(C#N)c(N)nc2c3c(sc12)NC(=O)CC3c1ccc(Cl)cc1 (stereo not given) | u | -81* | 22µM* | u | u | u
COc1ccccc1/C=C/c1nc2ccccc2o1 | -8% | x | x | x | x | -13%
CN1OC[C@@H]2CN(CC3CCCCC3)[C@H](c3ccc(-c4ccc(C#N)cc4)cc3)C[C@@H]21 | x | -19 | x | x | x | x
COc1cc(OC)c(/C=C2\C(=O)Nc3ccccc32)c(OC)c1 | u | -33 | 28µM* | x | x | u
CC(=O)c1c(C)[nH]c(C(=O)NCc2ccc(Cl)cc2)c1C | -24% | 5 | 6% | x | x | -12%
Fc1ccc(C(c2nnnn2Cc2cccs2)N2CCN(C3CCCCC3)CC2)cc1 (stereo not given) | -21% | 40 | -27% | 22µM*! | -17% | -29%
CC(/C=N/c1ccccn1)=N\c1ccccn1 | x | -20 | x | x | x | x
O=C1OC(Nc2nc3ccccc3s2)c2ccccc21 (stereo not given) | -8% | 65 | 26% | 13% | 24% | -19%
COc1ccc2c(c1)-c1nc(-n3ncc(C(=O)NC(C)(C)CO)c3C3CC3)ncc1CC2 | -1% | x | -20% | x | x | -18%
CCc1ccc(O)c(C(=O)c2cnc3cc(-c4ccc(C)cc4)nn3c2)c1 | 6% | 2 | -3% | 10%[46.1 µM] | u | 4%

Bioassay records: PubChem BioAssay, National Center for Advancing Translational Sciences (NCATS)
